BAZ2B block – BAZ2B (human) inhibition; Q9UIF8; AlphaScreen BAZ2B-H3K14Ac peptide displacement; Potency, µM (top dose mostly 114 µM), inactives show at the top dose activity change, negative = inhibition, usual class: inhibitors; 360,000 compounds, 4.4% hits; AID 504333; further: on the % scale 0 is the no-effect control and ±100 the full control effect; nearly all actives have a fitted effect of over 60% in size
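Multi-concentration screen (max 110 uM) measuring displacement of acetylated histone H3 peptide from BAZ2B by AlphaScreen, using 50 nM protein, 50 nM peptide and 10 ug/mL streptavidin donor plus Ni-chelate acceptor beads.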
JMJD2A Tudor – inhibitors of human JMJD2A Tudor domain; 390,000 compounds, 4.4% hits; O75164; AID 504339; AlphaScreen JMJD2A-Tudor / H3K4me3 peptide binding; Potency, µM (top dose mostly 114 µM), without a hit: at the top dose activity change, negative = inhibition, actives largely listed as inhibitors; further: on the % scale 0 is the no-effect control and ±100 the full control effect; nearly all actives have a fitted effect of over 50% in size
TDP1 block – TDP1 (human) enzyme inhibition; 350,000 compounds, 0.28% hits; recombinant TDP1, AlphaScreen DNA substrate cleavage; Potency, µM (titrated, usually from 130 µM), inactives show top-dose activity change, negative = inhibition, hits mostly inhibitors; further: on the % scale 0 is the no-effect control and ±100 the full control effect; nearly all actives have a fitted effect of over 40% in size
Target sequence (Q9NUW8 whole entry, looked up): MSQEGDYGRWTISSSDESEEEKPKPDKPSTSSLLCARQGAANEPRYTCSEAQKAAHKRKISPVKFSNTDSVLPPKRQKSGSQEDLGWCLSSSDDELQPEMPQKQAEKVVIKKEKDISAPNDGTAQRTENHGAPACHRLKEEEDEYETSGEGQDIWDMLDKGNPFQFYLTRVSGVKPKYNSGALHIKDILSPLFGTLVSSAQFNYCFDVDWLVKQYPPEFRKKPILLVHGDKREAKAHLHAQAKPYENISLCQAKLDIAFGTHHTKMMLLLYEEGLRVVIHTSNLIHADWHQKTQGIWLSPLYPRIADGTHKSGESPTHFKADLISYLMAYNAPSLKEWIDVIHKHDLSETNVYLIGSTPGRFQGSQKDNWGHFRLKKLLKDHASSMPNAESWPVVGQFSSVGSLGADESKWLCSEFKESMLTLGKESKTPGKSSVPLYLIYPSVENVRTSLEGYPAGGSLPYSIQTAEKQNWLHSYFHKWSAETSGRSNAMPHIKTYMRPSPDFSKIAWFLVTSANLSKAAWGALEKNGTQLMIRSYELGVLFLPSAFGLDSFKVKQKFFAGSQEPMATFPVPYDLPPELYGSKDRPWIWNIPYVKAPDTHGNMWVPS
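Here, a 5' biotin and 3' phosphotyrosine-FITC DNA oligonucleotide reports Tdp1 activity: intact substrate bridges AlphaScreen beads, while cleavage leaves a 3' phosphate and drops signal. All incubations at room temperature.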
Sfp inh – blocks B. subtilis Sfp PPTase activity | Biochemical Sfp PPTase activity, qHTS | Potency, µM, inactives show largest response in the series, negative = inhibition, actives largely listed as inhibitors | 310,000 compounds, 3.5% hits | AID 1490;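 further: the enzyme is Sfp with the accession as filed and its product quenches rhodamine fluorescence; 0% = enzyme reaction without inhibitor and -100% = no enzyme wells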
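Reaction rates are the 30-min fluorescence difference (ex 525, em 598 nm) in wells containing 15 nM Sfp, 5 uM rhodamine-CoA and 12.5 uM BHQ-2-YbbR at pH 7.6 with 10 mM MgCl2.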
HP1b chromo inh – blocks HP1-beta chromodomain binding to methylated histone tails. AlphaScreen HP1-beta / biotin-H3K9me3 peptide binding. Potency, µM (titrated, usually from 114 µM), without a hit: top-dose activity change, negative = inhibition, most hits filed as inhibitors. 390,000 compounds, 0.56% hits. AID 540317; further: nearly all actives have a fitted effect of over 70% in size
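AlphaScreen: HP1-beta (50 nM) preformed 30 min with biotin-H3(1-18)K9me3 peptide (50 nM) in PBS pH 7.4, 0.01% Tween-20. Compound added for 30 min at RT, then streptavidin donor/nickel chelate acceptor beads (10 ug/mL) for 30 min.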
G9a inh – blocks human histone lysine methyltransferase G9a; G9a H3K9 monomethylation, AlphaScreen, 2 h; Potency, µM (doses to about 102 µM), without a hit: top-dose activity, negative = inhibition, actives largely listed as inhibitors; 350,000 compounds, 8.8% hits; AID 504332; further: on the % scale 0 is the no-effect control and ±100 the full control effect; nearly all actives have a fitted effect of over 75% in size
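AlphaScreen read-out: biotin-H3K9 peptide (500 nM) methylation by 20 nM enzyme with 20 uM SAM, 2 h at room temperature after 15 min compound preincubation; anti-monomethyl H3K9 antibody plus donor/acceptor beads, 10 min dark.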
Numbers without * were called inactive; ? = inconclusive; nt = no result given; [ ] = dose if it differs, or a comment. Only some compounds are listed: those with a hit (about 12% of all), similar ones and a draw of the others. The call rests on the fitted dose curve; in most records, active means well fitted curve in the direction sought with a large enough effect; inconclusive means small, poorly fitted or top-dose-only effect, or another doubt; inactive means no such curve, though single readings can be large; an effect the other way counts as inactive or inconclusive. Potency means the concentration at half of the fitted maximal effect.

SMILES	BAZ2B block	JMJD2A Tudor	TDP1 block	Sfp inh	HP1b chromo inh	G9a inh
CCC(CC)C(=O)Nc1ccc(-c2cn3cccnc3n2)cc1	4%	-13%	1%	10%	36%	37%
CC(C)c1ccc(CN(C)C(=O)c2ccc(S(=O)(=O)NCc3ccco3)cc2)cc1	?	?	2%[56.1 µM]	nt	10%	-3%[2.33 µM]
Cc1cccc(OCC(=O)N(Cc2ccccc2)c2ccccn2)c1	3%	18%	0%	nt	40%	-6%[59 µM]
Cc1cccc(C(=O)Nc2ccc(C(=O)N/N=C/c3cccnc3)cc2)c1	3%	-12%	-5%	16%	-21%	-6%
C/C=C\C=C/C(=O)Nc1cccc(C2=NOC3(C2)C[C@H](C(N)=O)N(C(=O)c2ccc(OC)cc2)C3)c1 (stereo not given in full)	-22%	?	4%	13µM*	?	?
O=C(CSC1=Nc2ccccc2C2=NC(Cc3c[nH]c4ccccc34)C(=O)N12)NC1CCCCC1 (stereo not given)	-8%	-13%	7%	-12%	2%	50µM*
CC(=O)NC12CC3CC(C1)CC(C(=O)N1CCN(S(=O)(=O)c4ccc([N+](=O)[O-])cc4)CC1)(C3)C2	nt	-13%	nt	nt	19%	nt
FC(F)(F)C1=Nc2cccc3cccc(c23)N1	?	?	nt	nt	-21%	2%[0.501 µM]
CN(C)S(=O)(=O)c1ccc(/C(O)=C2/C(=O)C(=O)N(Cc3cccnc3)C2c2cccs2)cc1 (stereo not given)	-13%	-17%	nt	-10%	36%	40µM*
Cc1ccc(NC(=O)c2cnccn2)c(C)c1	-11%	-3%	2%	6%	27%	nt
Cc1ccc(C)c(NC(=S)NCc2ccc3[nH]c4c(c3c2)CCCC4)c1	32µM*	50µM*	11%	-7%	?	40µM*
CC(C)NC(=O)CCCn1cc([N+](=O)[O-])cn1	-11%	-17%	2%	-5%	32%	50µM*
COc1ccc(C2CC(=O)C3=C(C2)NC(C)=C(C#N)C3c2ccc(N(C)C)cc2)cc1 (stereo not given)	?	?	-4%	2%	?	13µM*
Cc1[nH]c2ccccc2c1/C=N/NC(N)=S	-34%	-25%	5%	-5%	1%	-26%[59 µM]
O=C(O)c1ccc(/C=N/Nc2ccc(F)cc2F)cc1	-22%	-29%	-5%	7%	6%	35µM*
C=CS(=O)(=O)c1sc(Cl)c(N2CCOCC2)c1[N+](=O)[O-]	?	79µM*	3%	22µM*	?	8.9µM*
COc1cc(C(=S)N2CCCC2)ccc1OCc1ccc(C)cc1	-36%	-28%	7%	-18%	-5%	32µM*
CCOc1ccc(S(=O)(=O)N/N=C2/CCCC(=O)C2)cc1	1%	-26%	1%	-7%	26%	10µM*
CSc1ncc(CN2CCCC(C(=O)Nc3ccc(-c4ccco4)cc3)C2)cn1 (stereo not given)	?	?	10%	14µM*	-20%[57 µM]	10µM*
CCOc1ccc(CNCc2c(C(=O)O)n(Cc3ccccc3F)c3cc(OC)ccc23)cc1	-33%	-35%	5%	nt	-2%	-24%[59 µM]
COC(=O)CNC(=O)CN1C(=O)N(c2ccc(Cl)cc2)C(N(O)C(=O)Nc2ccc(Cl)cc2)C1(C)C (stereo not given)	-25%[57.1 µM]	-21%	2%	12%	11%	2%
Cc1cccc(C(=O)Oc2ccc(/C=N/O)cc2)c1	-5%	-1%	-2%	-11%	51%	10µM*
CCOc1ccc(NC(=O)c2ccc(NC(=O)c3ccc(NC(N)=O)cc3)cc2)cc1	nt	?	56µM*	nt	?	nt
CCOC(=O)N1CCN(C(=O)CN(c2cccc(Cl)c2C)S(=O)(=O)c2ccc(C)cc2)CC1	10%	-18%	nt	nt	19%	4%[59 µM]
N#C/C(=N\Nc1ccc([N+](=O)[O-])cc1)C(=N)N1CCOCC1	-25%	-12%	3%	6%	24%	nt
SMILES	BAZ2B block	JMJD2A Tudor	TDP1 block	Sfp inh	HP1b chromo inh	G9a inh
CCc1ccc(NC(=O)N(Cc2c[nH]c3ccccc23)C2CCCCCC2)cc1	nt	-16%	5%	nt	29%	-32%[59 µM]
CCOc1cc(/C=C2\C(=N)N3N=C(S(C)(=O)=O)SC3=NC2=O)ccc1OCCOc1cccc(OC)c1	71µM*	79µM*	nt	-14%	?	-1%[2.33 µM]
Cc1cc(S(=O)(=O)C(CNC(=O)COc2ccccc2)c2cccs2)ccc1F (stereo not given)	4%	-1%	1%	nt	56%	22%[59 µM]
Cc1ccc(/C=N/n2cc(-c3ccccc3)[nH]c2=S)s1	-26%	?	2%	32µM*	31%	?
Cc1snc(SCC(=O)c2ccc([N+](=O)[O-])cc2)c1C#N	14µM*	-11%[11.4 µM]	11%	20µM*	?	1.8µM*
S=C(N/N=C/c1ccc(Cl)cc1)N1CCOCC1	?	-28%	8%	-1%	-6%	?
COc1cccc(CN2CCN(C(c3ccccc3)c3ccccc3)CC2)c1O	35µM*	50µM*	7%	?	?	nt
CCOC(=O)c1cc(CC)sc1NC(=O)CN1CCN(C(=O)c2ccco2)CC1	?	?	8%	40µM*	-15%	?
Cc1ccc(C2C(C(=O)O)c3ccccc3C(=O)N2C)c(C)c1 (stereo not given)	-1%	-3%	0%	2%	4%	1%
COc1ccc(C)cc1NC(=O)C1CCCN(S(=O)(=O)c2ccc3c(c2)oc(=O)n3C)C1 (stereo not given)	-8%	-14%	4%	nt	33%	-4%[59 µM]
COc1ccc(N2CC(C(=O)NC3=NCCS3)CC2=O)cc1 (stereo not given)	?	-5%	2%	9%	18%	?
COCCn1c(=O)sc2ccccc2c1=O	0%	14µM*	-3%	7%	3%	2%
COC(=O)CCC(C(=O)CN1C(=O)c2ccccc2C1=O)N1C(=O)c2ccccc2C1=O (stereo not given)	nt	-24%	nt	nt	?	nt
O=C(NCc1cccc(F)c1)c1ccc(CS(=O)c2ccccc2Cl)o1 (stereo not given)	-24%	5%	5%	nt	40%	-17%[59 µM]
CCC(=O)N1CCc2cc(S(=O)(=O)CCC(=O)N3CCN(c4ccccc4Cl)CC3)ccc21	nt	-7%	-5%	nt	7%	1%[59 µM]
CC1(C)Cc2c(sc3[nH]c(=S)n(Cc4ccco4)c(=O)c23)CO1	-3%	?	nt	14µM*	-8%	50µM*
CC1=C(C)/C(=N/OC(=O)c2cccc([N+](=O)[O-])c2)C=CC1=O	-23%	-29%	5%	18%	10%	10µM*
CCOc1ccc(/C(O)=C2/C(=O)C(=O)N(CCN(CC)CC)C2c2ccco2)cc1 (stereo not given)	-5%	-27%	-3%	14%	26%	-10%[59 µM]
COc1cc(/C=C2/C(=O)NN(c3ccc(Cl)cc3)C2=O)cc(Br)c1O	45µM*	40µM*	nt	-20%	?	nt

Bioassay records deposited in PubChem BioAssay by National Center for Advancing Translational Sciences (NCATS).
